Whole data set: some 81,000 sequences, median “one-hybrid fitness for binding parS DNA” near -0.17, cut for the highest 2% near 0.51. The list comes from a sample in which the highest values are over-represented; it also holds similar and randomly drawn sequences.
B1: Caulobacter ParB omega fusion; a variant is named by its letters at X, in order, B8GW30 (parent)
chain: MESVVVGEPGMSEGRRGLGRGLSALLGEVDAAPAQAPGEQLGGSREAPIEILQRNPDQPRRTFREEDLEDLSNSIREKGVLQPILVRPSPDTAGEYQIVAGERAWRAAQRAGLKTVPIMVRELDDLAVLEIGIIENVQRADLNVLEEALSYKVLMEKFERTQENIAQTIGKSXSHVANXMRLLXLPDEVQSYLVSGELTAXHARAIAAAADPVALAKQIIEGGLSVRETEALARKAPNLSAGKSKGGRPPRVKDTDTQALESDLSSVLGLDVSIDHRGSTGTLTITYATLEQLDDLCNRLTRGI

Variants of: B1
Test: one-hybrid fitness for binding parS DNA (scaled: cognate 1, non-cognate 0); higher = stronger binding
Details: with parS DNA site
In short: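 Selection: bacterial one-hybrid in E. coli USO, HIS3 reporter with the site 19 bp from the promoter, 48 hours at 37°C on M9-minus-histidine plus 0.1 mM IPTG and 5 mM 3-AT. Libraries were Caulobacter ParB with four randomised specificity codons, sequenced on Illumina before and after selection. Fitness is the rescaled log change in variant-to-wild-type read ratio, anchored to the cognate and non-cognate sites.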

| Variant | one-hybrid fitness for binding parS DNA |
| --- | --- |
| TDKS | ≤ 0.2 |
| CMDR | ≤ 0.2 |
| TNLK | ≤ 0.2 |
| RLIN | 0.38 |
| RLPD | ≤ 0.2 |
| RLPS | 0.86 |
| RLPN | 0.225 |
| RLIS | 1 |
| RLIP | ≤ 0.2 |
| IHED | ≤ 0.2 |
| PMWM | ≤ 0.2 |
| RFKG | 0.988 |
| RFVG | 0.77 |
| NFKG | ≤ 0.2 |
| RFVN | 0.26 |
| NFVG | ≤ 0.2 |
| RFKD | ≤ 0.2 |
| LLAH | ≤ 0.2 |
| KLSS | ≤ 0.2 |
| YSYS | ≤ 0.2 |
| RRKG | 0.708 |
| RRKF | ≤ 0.2 |
| RRVG | 0.836 |
| RRVQ | ≤ 0.2 |

| Variant | one-hybrid fitness for binding parS DNA |
| --- | --- |
| RRKK | ≤ 0.2 |
| RRVR | ≤ 0.2 |
| LFLG | ≤ 0.2 |
| SWLK | ≤ 0.2 |
| PTSL | ≤ 0.2 |
| QPAA | ≤ 0.2 |
| FRES | ≤ 0.2 |
| PPSL | ≤ 0.2 |
| SYQW | ≤ 0.2 |
| DTNA | ≤ 0.2 |
| RGDA | 0.235 |
| NTNA | ≤ 0.2 |
| RTNA | 0.722 |
| RTDA | 0.554 |
| WHYV | ≤ 0.2 |
| HFVM | ≤ 0.2 |
| QFAC | ≤ 0.2 |
| RLGG | 0.995 |
| RCGG | 1.01 |
| RSGK | ≤ 0.2 |
| RLGH | 0.204 |
| RIGH | 0.246 |
| RDGG | ≤ 0.2 |
| REGG | 0.2 |

| Variant | one-hybrid fitness for binding parS DNA |
| --- | --- |
| RSGG | 0.998 |
| RIGG | 1.02 |
| RLGN | 0.469 |
| RIGD | ≤ 0.2 |
| RPGG | ≤ 0.2 |
| HLHN | ≤ 0.2 |
| EVNR | ≤ 0.2 |
| RCWR | ≤ 0.2 |
| NFVA | ≤ 0.2 |
| MAPR | ≤ 0.2 |
| YLCV | ≤ 0.2 |
| DLKG | ≤ 0.2 |
| TWYC | ≤ 0.2 |
| TAYD | ≤ 0.2 |
| PPTG | ≤ 0.2 |
| RQPG | 0.514 |
| RQIN | 0.248 |
| RQIH | ≤ 0.2 |
| RQIG | 0.805 |
| RQPH | ≤ 0.2 |
| RQPD | ≤ 0.2 |
| LCRT | ≤ 0.2 |
| CNIR | ≤ 0.2 |
| TNIS | ≤ 0.2 |

| Variant | one-hybrid fitness for binding parS DNA |
| --- | --- |
| ASKM | ≤ 0.2 |
| RCDS | 1.02 |
| RSDS | 0.939 |
| RSDH | ≤ 0.2 |
| RPDS | ≤ 0.2 |
| RCNP | ≤ 0.2 |
| RSND | ≤ 0.2 |
| RSNS | 0.959 |
| RSDP | ≤ 0.2 |
| RCNS | 0.908 |
| RSNH | 0.203 |
| RPNS | ≤ 0.2 |
| RCDP | 0.204 |
| FIST | ≤ 0.2 |
| SDVE | ≤ 0.2 |
| QNER | ≤ 0.2 |
| HDLW | ≤ 0.2 |
| GHTP | ≤ 0.2 |
| IPGC | ≤ 0.2 |
| FIPR | ≤ 0.2 |
| LDNV | ≤ 0.2 |
| RMTR | ≤ 0.2 |
| RMTC | 0.985 |
| RTTN | 0.415 |

| Variant | one-hybrid fitness for binding parS DNA |
| --- | --- |
| RTTQ | ≤ 0.2 |
| RITR | ≤ 0.2 |
| RETC | ≤ 0.2 |
| RITC | 0.962 |
| RITY | 0.443 |
| RTTC | 0.991 |
| RMTP | ≤ 0.2 |
| RSTQ | ≤ 0.2 |
| RSTC | 0.97 |
| QHHF | ≤ 0.2 |
| PRIV | ≤ 0.2 |
| VMLC | ≤ 0.2 |
| DQKI | ≤ 0.2 |
| NPVG | ≤ 0.2 |
| FASY | ≤ 0.2 |
| GGAS | ≤ 0.2 |
| RRTR | ≤ 0.2 |
| RRTC | 0.616 |
| RKTP | ≤ 0.2 |
| RCTC | 1 |
| RHTY | 0.41 |
| RKTN | 0.336 |
| RDTC | ≤ 0.2 |
| RHTH | ≤ 0.2 |

| Variant | one-hybrid fitness for binding parS DNA |
| --- | --- |
| RKTC | 0.793 |
| NRTC | ≤ 0.2 |
| RPTC | ≤ 0.2 |
| RHTC | 0.946 |
| MMQL | ≤ 0.2 |
| GRRM | ≤ 0.2 |
| RHSV | ≤ 0.2 |
| AKSG | ≤ 0.2 |
| REHW | ≤ 0.2 |
| EAGS | ≤ 0.2 |
| KYAG | ≤ 0.2 |
| ELVS | ≤ 0.2 |
| SVCS | ≤ 0.2 |
| LPIR | ≤ 0.2 |
| GTYV | ≤ 0.2 |
| VEST | ≤ 0.2 |
| SGLP | ≤ 0.2 |
| CLRH | 0.227 |
| NFTC | ≤ 0.2 |
| RATN | 0.436 |
| RLTM | 0.346 |
| RFTN | 0.405 |
| RATP | ≤ 0.2 |
| RFTC | 0.95 |

| Variant | one-hybrid fitness for binding parS DNA |
| --- | --- |
| RLTN | 0.43 |
| RLTC | 1 |
| RATC | 0.982 |
| REFP | ≤ 0.2 |
| GDAW | ≤ 0.2 |
| RNAM | 0.243 |
| RNFT | 0.573 |
| RNAT | 0.686 |
| RNAK | ≤ 0.2 |
| RNFF | ≤ 0.2 |
| RNFK | ≤ 0.2 |
| VNTS | ≤ 0.2 |
| NGQK | ≤ 0.2 |
| QLDA | ≤ 0.2 |
| AVCE | ≤ 0.2 |
| APET | ≤ 0.2 |
| RRTS | 0.651 |
| RRTN | 0.695 |
| RRTQ | ≤ 0.2 |
| RRTP | ≤ 0.2 |
| RRTH | ≤ 0.2 |
| RRTD | ≤ 0.2 |
| APDT | ≤ 0.2 |
| CSER | ≤ 0.2 |

| Variant | one-hybrid fitness for binding parS DNA |
| --- | --- |
| DLWS | ≤ 0.2 |
| MGLC | ≤ 0.2 |
| GWAG | ≤ 0.2 |
| KEHC | ≤ 0.2 |
| REVT | ≤ 0.2 |
| RDVT | ≤ 0.2 |
| RPVT | ≤ 0.2 |
| RSVT | 0.707 |
| RCVT | 0.843 |
| CVDQ | ≤ 0.2 |
| ITTC | ≤ 0.2 |
| LKCF | ≤ 0.2 |
| HKKY | ≤ 0.2 |
| RIIG | 0.924 |
| RIIH | 0.233 |
| RIPF | ≤ 0.2 |
| RIPG | 0.703 |
| RIPR | ≤ 0.2 |
| RIIY | 0.398 |
| DMEL | ≤ 0.2 |
| CRVS | ≤ 0.2 |
| QASM | ≤ 0.2 |
| RYKQ | ≤ 0.2 |
| RYVD | ≤ 0.2 |

| Variant | one-hybrid fitness for binding parS DNA |
| --- | --- |
| RYVG | 0.899 |
| RYKG | 0.91 |
| RYVP | ≤ 0.2 |
| RYKF | 0.257 |
| VKQG | ≤ 0.2 |
| RVVK | ≤ 0.2 |
| RVKM | 0.393 |
| RVKG | 0.941 |
| RVKQ | ≤ 0.2 |
| RVVG | 0.942 |
| RVVF | 0.22 |
| QSVI | ≤ 0.2 |
| DCRY | ≤ 0.2 |
| LYRG | ≤ 0.2 |
| QLEI | ≤ 0.2 |
| RRDN | 0.257 |
| RRNS | 0.646 |
| RRNN | 0.811 |
| RRDS | 0.743 |
| RRDP | ≤ 0.2 |
| RRND | ≤ 0.2 |
| RRDD | ≤ 0.2 |
| RRNP | ≤ 0.2 |
| RRNH | 0.256 |

| Variant | one-hybrid fitness for binding parS DNA |
| --- | --- |
| MPNM | ≤ 0.2 |
| LHPH | ≤ 0.2 |
| GDDG | ≤ 0.2 |
| QSME | ≤ 0.2 |
| ACRS | ≤ 0.2 |
| SHIK | ≤ 0.2 |
| VLLG | ≤ 0.2 |
| RFDN | 0.354 |
| RFNS | 0.984 |
| RFDS | 0.954 |
| RFND | ≤ 0.2 |
| RFNH | ≤ 0.2 |
| RFDP | ≤ 0.2 |
| RMAW | 0.235 |
| WGKS | ≤ 0.2 |
| RQTE | ≤ 0.2 |
| NRHC | ≤ 0.2 |
| RRST | 0.54 |
| RRDK | ≤ 0.2 |
| RRDF | ≤ 0.2 |
| RRYT | 0.604 |
| RRDT | 0.648 |
| RRRT | 0.597 |
| RRYF | ≤ 0.2 |

| Variant | one-hybrid fitness for binding parS DNA |
| --- | --- |
| RRRR | ≤ 0.2 |
| RRYQ | ≤ 0.2 |
| RRSK | ≤ 0.2 |
| RRSQ | ≤ 0.2 |
| RRRK | ≤ 0.2 |
| SYQG | ≤ 0.2 |
| LIRC | ≤ 0.2 |
| MILL | ≤ 0.2 |
| PRDA | ≤ 0.2 |
| YSLD | ≤ 0.2 |
| WHRF | ≤ 0.2 |
| RRGT | 0.566 |
| RRLT | 0.623 |
| RRCQ | ≤ 0.2 |
| RRWM | ≤ 0.2 |
| RRWT | 0.682 |
| RRLM | ≤ 0.2 |
| RRWR | ≤ 0.2 |
| RRCT | 0.587 |
| RRGM | 0.391 |
| RRCK | ≤ 0.2 |
| RRGK | ≤ 0.2 |
| RRLQ | ≤ 0.2 |
| SPPK | ≤ 0.2 |

| Variant | one-hybrid fitness for binding parS DNA |
| --- | --- |
| RSIQ | ≤ 0.2 |
| YRAT | ≤ 0.2 |
| EFSC | ≤ 0.2 |
| DTGT | ≤ 0.2 |
| LRWE | ≤ 0.2 |
| AHLK | ≤ 0.2 |
| MITC | ≤ 0.2 |
| RRPK | ≤ 0.2 |
| LTLY | ≤ 0.2 |
| RRNR | ≤ 0.2 |
| RRQT | 0.551 |
| RRHT | 0.593 |
| RRHR | ≤ 0.2 |
| RRQK | ≤ 0.2 |
| RRNT | 0.565 |
| RRNK | ≤ 0.2 |
| DRHT | ≤ 0.2 |
| RRQF | ≤ 0.2 |
| HISY | ≤ 0.2 |
| PLCG | ≤ 0.2 |
| KSHC | ≤ 0.2 |
| TRTL | ≤ 0.2 |
| QHPL | ≤ 0.2 |
| TQMA | ≤ 0.2 |

| Variant | one-hybrid fitness for binding parS DNA |
| --- | --- |
| LYGV | ≤ 0.2 |
| STLG | ≤ 0.2 |
| RMFM | 0.369 |
| RMFT | 0.882 |
| RMAY | 0.436 |
| RMAT | 0.913 |
| RMFF | 0.206 |
| RMAQ | ≤ 0.2 |
| VYHP | ≤ 0.2 |
| HINR | ≤ 0.2 |
| PLDY | ≤ 0.2 |
| PNDH | ≤ 0.2 |
| RVVN | 0.41 |
| RVKH | ≤ 0.2 |
| RVKP | ≤ 0.2 |
| RVKS | 0.831 |
| RVVS | 1.03 |
| RVVD | ≤ 0.2 |
